# ABHD5-PLIN5 inh = ABHD5-PLIN5 protein interaction inhibition; Q00G26+Q8WTS1; Split G. princeps luciferase complementation, luminescence, 4 h; inhibition, % at 4 µM; actives 0.78% (n = 360,000); AID 602281;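 active means inhibition above the mean inhibition across every tested compound plus 3 SD, cut at about 22% in these data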
# Target sequence (Q00G26 whole entry, looked up): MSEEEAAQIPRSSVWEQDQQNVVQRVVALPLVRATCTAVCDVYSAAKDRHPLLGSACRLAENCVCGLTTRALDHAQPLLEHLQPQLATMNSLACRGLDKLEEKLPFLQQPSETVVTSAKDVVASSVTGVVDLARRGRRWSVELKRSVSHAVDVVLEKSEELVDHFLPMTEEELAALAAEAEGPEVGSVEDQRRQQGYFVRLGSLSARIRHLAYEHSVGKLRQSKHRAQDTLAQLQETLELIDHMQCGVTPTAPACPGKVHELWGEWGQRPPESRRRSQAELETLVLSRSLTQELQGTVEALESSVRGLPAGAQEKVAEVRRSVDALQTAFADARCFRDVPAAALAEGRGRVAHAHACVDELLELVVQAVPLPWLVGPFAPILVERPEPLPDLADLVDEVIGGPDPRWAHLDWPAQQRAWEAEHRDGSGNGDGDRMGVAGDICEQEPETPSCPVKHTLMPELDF
# Target sequence (Q8WTS1 whole entry, looked up): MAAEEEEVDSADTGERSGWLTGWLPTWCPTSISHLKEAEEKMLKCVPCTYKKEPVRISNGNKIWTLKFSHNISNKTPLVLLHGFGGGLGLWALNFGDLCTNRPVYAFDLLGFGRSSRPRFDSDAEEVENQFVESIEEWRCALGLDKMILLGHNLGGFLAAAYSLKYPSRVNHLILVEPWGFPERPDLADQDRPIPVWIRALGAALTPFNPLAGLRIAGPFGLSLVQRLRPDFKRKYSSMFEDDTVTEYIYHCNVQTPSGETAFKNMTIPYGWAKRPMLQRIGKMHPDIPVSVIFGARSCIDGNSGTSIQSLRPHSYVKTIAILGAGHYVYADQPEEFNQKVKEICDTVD
# MITF TRPM1 inh = MITF TRPM1 promoter inhibition in SK-MEL-5 cells; SK-MEL-5 TRPM1 promoter luciferase, 24 h; inhibition, % at 12.5 µM; actives 0.83% (n = 330,000);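 active means mean inhibition across replicates of 60% or more, whatever share of single replicates reaches that level; inconclusive means some that reach 60%, reason not given; inactive means mean inhibition across replicates below 60%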
# Peg3 promoter = reduces Peg3 promoter-driven luciferase expression in HeLa; AID 588405; actives 1.7% (n = 360,000); HeLa PEG-Prom luciferase reporter, luminescence, overnight; inhibition, % at 20 µM;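 active means inhibition of at least 50% at 20 µM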
# Shn3 3UTR inh = inhibitors of Schnurri-3 3'UTR reporter in osteoblasts. Clone20 osteoblast Shn3 3'UTR firefly luciferase, 24 h. inhibition, % at 12.5 µM. actives 0.52% (n = 360,000). AID 588674;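 active means mean inhibition of at least 75% with every replicate also reaching 75%; inconclusive means mean inhibition at least 75% but some replicate below; inactive means mean inhibition below 75%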
# PAX8 inh HTS = lowers PAX8-driven luciferase in RMG-I cells; RMG-I TPO-luciferase reporter, SteadyGlo, 24 h; inhibition, % at 12.6 µM; actives 1.2% (n = 360,000); AID 652154;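 active means mean replicate inhibition at least 60% with every replicate also reaching 60%; inconclusive means only one of the two criteria is met; inactive means mean below 60% and not all replicates reaching 60%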;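 further: luciferase light reporting Pax8 driven TPO promoter activity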
# EWS-Fli inh = blocks EWS/Fli oncoprotein-driven transcription; A673 NR0B1-luciferase reporter, viability-normalised; inhibition, % at 12.6 µM; actives 0.67% (n = 350,000); AID 651661;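 active means mean inhibition of at least 50% after viability correction, with every replicate also passing that limit; inconclusive means mean reaches 50% but only one of two replicates passes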;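 further: firefly luciferase signal divided by Alamar Blue viability fluorescence both relative to DMSO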
# A number is an active result; . = inactive; ? = inconclusive; / = no result shown; ! = a repeat was not active. Compounds with a hit are over-represented: about 3% of the library has one in this group of screens.
SMILES,ABHD5-PLIN5 inh,MITF TRPM1 inh,Peg3 promoter,Shn3 3UTR inh,PAX8 inh HTS,EWS-Fli inh
CCOc1cc(/C=C2/NC(=S)NC2=O)ccc1OCc1ccc([N+](=O)[O-])cc1,.,63.1,50.8,.,/,/
CO[C@H]1CN(C)C(=O)c2ccc(NS(=O)(=O)c3cn(C)cn3)cc2OC[C@@H](C)N(CCC(F)(F)F)C[C@H]1C,/,/,/,/,.,.
CS(=O)(=O)Nc1cccc(-c2cc(NC=O)c3ncc(-c4ccc(F)c(Cl)c4)n3c2)c1,.,/,.,.,64.1,.
CC(C)(C)OC(=O)NCCCC[C@H](NC(=O)c1[nH]cnc1C(=O)Nc1ccc(CNC(=O)OC(C)(C)C)cc1)C(=O)OC(C)(C)C,/,/,/,/,110.0,.
Cc1nnn(C23CC4CC(CC(CC(=O)Nc5cccc(F)c5)(C4)C2)C3)n1,.,.,.,.,.,.
CC(=O)N(C)C[C@@H]1Oc2cc(-c3cccc(C#N)c3)ccc2S(=O)(=O)N([C@H](C)CO)C[C@H]1C,/,/,/,/,/,.
COc1cc2nc(C3CCC3)nc(N3CCN(c4ccccc4OC)CC3)c2cc1OC,.,.,.,.,89,.
COc1ccc(S(=O)(=O)Nc2cccc3c2O[C@H](CN(C)Cc2ccc4c(c2)OCO4)[C@@H](C)CN([C@H](C)CO)C3=O)cc1,/,/,/,/,.,.
COc1ccc(CNC(=O)N2[C@H]3CC[C@@H]2C=C(c2ccc(F)cc2OCc2ccccc2)C3)cc1OC,.,/,.,.,.,.
COc1ccc(-c2cc3nc(-c4ccccc4)cc(N4CCN(C(=O)c5ccoc5)CC4)n3n2)cc1,.,/,55,.,.,.
Cc1cnc(NC(=O)CN2CCN(c3ccccn3)CC2)s1,.,.,.,.,68,/
CCCCCCCC/C=C\CCCCCCCC(=O)NCCc1ccc(O)c(O)c1,.,.,.,91,.,.
COc1ccc(C(=O)/C=C/c2ccc(OC)c(CN3CCOCC3)c2)cc1,.,.,.,.,.,/
CCc1ccc(CN(C)C(=O)c2cc(COc3cccc4cnccc34)on2)cc1,.,.,.,86.3,.,/
O=S(=O)(Nc1cccc2cccnc12)c1ccc(S(=O)(=O)N2CCCC2)cc1,.,.,50,.,/,/
O=[N+]([O-])c1ccc(O)c(/C=N/Nc2nc3ccccc3[nH]2)c1,.,.,.,.,.,.
O=C(N/N=C/c1ccccc1)c1ccc(CN2C(=O)c3cccc4cccc2c34)cc1,.,.,.,.,.,.
COc1ccc(S(=O)(=O)Nc2ccc3c(c2)CC(=O)N([C@@H](C)CO)C[C@@H](C)[C@H](CN(C)C(=O)Nc2ccccc2)O3)cc1,/,/,/,/,.,.
CC12CCC(=O)CC1CCC1C2CCC2(C)C1CCC2(O)C(=O)CO (stereo not given),.,.,.,.,.,.
COc1ccc(CC(N)c2csc(NC(=O)Nc3ccccc3-c3ccccc3)n2)cc1 (stereo not given),.,/,92,.,.,.
CCCN(C)C[C@@H]1Oc2cc(-c3ccc(C)cc3)ccc2S(=O)(=O)N([C@H](C)CO)C[C@@H]1C,/,/,/,/,/,.
CC(C)(C)c1ccc(C(=O)Nc2sc3c(c2C(=O)O)CCC3)cc1,.,66,.,.,80,.
CCc1ccc(NC(=O)c2cnn3ccccc23)cc1,.,.,.,.,82,71
CN1C(=O)/C(=N\OC(=O)c2cccc3ccccc23)c2ccccc21,.,.,74,.,/,.
CCOC(=O)c1cnc2c(c(C)nn2-c2ccc(C)cc2)c1Cl,.,.,101,.,.,.
SMILES,ABHD5-PLIN5 inh,MITF TRPM1 inh,Peg3 promoter,Shn3 3UTR inh,PAX8 inh HTS,EWS-Fli inh
C[C@@H]1CCCCO[C@@H](CN(C)Cc2ccc3c(c2)OCO3)[C@H](C)CN([C@H](C)CO)C(=O)c2cc(NC(=O)Nc3cccc4ccccc34)ccc2O1,/,/,/,/,.,71
Cn1c(/C=C/c2ccc(Br)cc2)c([N+](=O)[O-])c(=O)n(C)c1=O,.,.,62,.,63,.
C[C@@H]1CCCCO[C@@H](CN(C)S(=O)(=O)c2ccc(F)cc2)[C@H](C)CN([C@H](C)CO)C(=O)c2cc(NS(=O)(=O)c3ccc(Cl)cc3)ccc2O1,/,/,/,/,86,.
COc1ccccc1C#Cc1ccc([C@H]2[C@@H](C#N)N(C(=O)C3CCCCC3)[C@H]2CO)cc1,/,/,/,/,73,63
COCc1cc(C)nc(OCC(=O)N/N=C/c2ccc(-c3cc([N+](=O)[O-])ccc3Cl)o2)c1C#N,.,.,54,.,.,.
NC(CCc1ccccc1)c1csc(Nc2ccccn2)n1 (stereo not given),.,/,.,.,.,.
O=C(Oc1c(CN2CCOCC2)cc(Cl)c2cccnc12)c1cccs1,.,69,.,.,71,.
CCOC(=O)/C=c1/s/c(=C/c2ccc3cc(OC)ccc3c2)c(=O)n1CC(=O)NCc1ccc2c(c1)OCO2,.,.,.,.,.,.
CCOC(=O)C1=CC[C@@H](c2ccc3ccccc3n2)[C@@H]1C(=O)c1ccccc1,/,/,/,/,.,.
C[C@@H]1CCCCO[C@@H](CN(C)Cc2ccc(Cl)c(Cl)c2)[C@H](C)CN([C@H](C)CO)C(=O)c2cc(NS(=O)(=O)c3ccc(F)cc3)ccc2O1,/,/,/,/,84.5,.
Cc1ccc(C(C)C)cc1NC(=O)Nc1ccc([N+](=O)[O-])cc1,.,.,.,87,62,.
C#CCN(C[C@@H]1[C@@H](OC(=O)Nc2cccs2)[C@@H](OC(=O)Nc2cccs2)C[C@H](C(=O)OC)[C@@H]1C(=O)OC)S(=O)(=O)c1ccc(C)cc1,/,/,/,/,.,.
COc1cccc(S(=O)(=O)Nc2ccc3c(c2)[C@@H]2C[C@H](CC(=O)NCc4ccccc4F)O[C@@H](CO)[C@@H]2O3)c1,/,/,/,/,.,.
CN(C)CC(=O)N[C@@H]1CC[C@H](CCNC(=O)C2CCCC2)O[C@H]1CO,/,/,/,/,.,.
COc1ccccc1NC(=O)CNC(c1ccccc1)c1ccccc1,.,.,.,.,.,.
N/C(=N\N=Cc1ccc2c(c1)OCO2)NN=Cc1ccc2c(c1)OCO2,.,66,.,.,.,.
COc1ccc(C(=O)/C=C/c2ccc(OC)c(Cn3nnc4ccccc43)c2)cc1,.,.,52,.,.,/

# Screening data deposited in PubChem by several laboratories.
